Assay [1] can be described thus: NCI Yeast Anticancer Drug Screen. Data for the rad50 strain (AID 155).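 Also: 0% = growth of vehicle-only cultures of the same strain.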 As to conditions: S. cerevisiae rad50 strain growth inhibition, active compounds read high. In short, it runs like this:
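DNA repair mutant yeast, compound exposure, growth read-out; inhibition is taken relative to vehicle.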

A short description of assay [2]: NCI Yeast Anticancer Drug Screen. Data for the mec2-1 strain (AID 157). As to conditions: S. cerevisiae mec2-1 strain, active compounds read high. In short, it runs like this: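 Strain: mec2-1 (DNA repair/cell cycle alteration). Compound exposure, then growth measured; inhibition expressed relative to vehicle.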
Assay [3] in a line: NCI Yeast Anticancer Drug Screen. Data for the sgs1 mgt1 strain (AID 161).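 Also: 0% = growth of cultures given vehicle only.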 As to conditions: S. cerevisiae sgs1 mgt1 strain, active compounds read high. A digest of the protocol: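 Genetically altered yeast, compound exposure, growth inhibition relative to vehicle.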
A short description of assay [4]: NCI Yeast Anticancer Drug Screen. Data for the cln2 rad14 strain (AID 165).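 Also: 0% = growth equal to vehicle treated cultures.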 The note with it: S. cerevisiae cln2 rad14 strain, active compounds read high. In short, it runs like this:
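Compounds are applied to the cln2 rad14 yeast strain, and growth is then compared with that of vehicle-treated cultures to give inhibition.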

Assay [5] in a line: NCI Yeast Anticancer Drug Screen. Data for the bub3 strain (AID 167). The note with it: S. cerevisiae bub3 mutant strain, active compounds read high. In short, it runs like this:
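In this screen, a yeast mutant lacking normal mitotic checkpoint function is challenged with compound. Relative growth versus vehicle gives the inhibition value.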

Assay [6] can be described thus: NCI Yeast Anticancer Drug Screen. Data for the mlh1 rad18 strain (AID 175). As to conditions: S. cerevisiae mlh1 rad18 strain growth inhibition, active compounds read high. In short, it runs like this:
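Read-out is yeast growth inhibition, calculated against vehicle-only controls. The compound was applied to a strain engineered with DNA damage repair alterations.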

The mark [7] stands for this setting: at 5.0 µM (retest, dose inferred, filed as 0.5).
Setting [8] is: at 50.0 µM (retest, dose inferred, filed as 5.0).

These results are taken from PubChem BioAssay (NCI).

Molecules are shown by their SMILES. The panel holds about 79,000 compounds, 15% with a hit somewhere; the sample as a whole holds those more often. Unmarked numbers belong to inactive results. Calls of active or inactive are those of the source. Rule as the data show it: active = growth inhibition above about 70%; inactive = the rest.

As for `CC(=C/c1ccccc1)/C=C1/NC(=S)N(/C=C2\C(=O)Oc3ccccc3C2=O)C1=O`, the growth inhibition is -13% in assay [1] (setting [7]); 28% in assay [1] (setting [8]); 98.1% (active) in assay [1] (at 50.0 µM); -8% in assay [2] (setting [7]); 41% in assay [2] (setting [8]); 98.7% (active) in assay [2] (at 50.0 µM). The growth inhibition in assay [3] (setting [7]) was -16%; in assay [3] (setting [8]), 28%; in assay [3] (at 50.0 µM), 89.1% (active); in assay [4] (setting [7]), -28%; in assay [4] (setting [8]), 34%; in assay [4] (at 50.0 µM), 98.5% (active). Besides, the growth inhibition in assay [5] (setting [7]) is -24%; in assay [5] (setting [8]), 11%; in assay [5] (at 50.0 µM), 98.5% (active); in assay [6] (setting [7]), -7%; in assay [6] (setting [8]), 12%; in assay [6] (at 50.0 µM), 98.5% (active).

On to `O=C(Nc1ccc(F)cc1)N1CCCCC1`, for which the growth inhibition in assay [1] (setting [7]) was 41%; in assay [1] (setting [8]), 43%; in assay [1] (at 50.0 µM) it was 8.15%; in assay [2] (setting [7]) it was 36%; in assay [2] (setting [8]), 29%; in assay [2] (at 50.0 µM), 47%. The growth inhibition was 40% in assay [3] (setting [7]); 42% in assay [3] (setting [8]); 36.9% in assay [3] (at 50.0 µM); 29% in assay [4] (setting [7]); 31% in assay [4] (setting [8]); 9.25% in assay [4] (at 50.0 µM). Further, the growth inhibition in assay [5] (setting [7]) is 41%; in assay [5] (setting [8]) it was 70% (active); in assay [5] (at 50.0 µM) it was 17.3%; in assay [6] (setting [7]) it was 43%; in assay [6] (setting [8]) it was 39%; in assay [6] (at 50.0 µM) it was 33.1%.

`CN(C)CCOC(=O)c1ccccc1`: the growth inhibition is 3% in assay [1] (setting [7]); 88% (active) in assay [1] (setting [8]); 49.4% in assay [1] (at 50.0 µM); -6% in assay [2] (setting [7]); 42% in assay [2] (setting [8]); 22.4% in assay [2] (at 50.0 µM). The growth inhibition in assay [3] (setting [7]) was -2%; in assay [3] (setting [8]), 60%; in assay [3] (at 50.0 µM) it was 24%; in assay [4] (setting [7]) it was 0%; in assay [4] (setting [8]), 81% (active); in assay [4] (at 50.0 µM) it was 27.1%. The growth inhibition was -7% in assay [5] (setting [7]); 71% (active) in assay [5] (setting [8]); 37.2% in assay [5] (at 50.0 µM); 2% in assay [6] (setting [7]); 78% (active) in assay [6] (setting [8]); 42.2% in assay [6] (at 50.0 µM).

Consider `Cc1[nH]n(C(N)=S)c(=O)c1N=Nc1ccc([N+](=O)[O-])cc1`, for which the growth inhibition in assay [1] (setting [7]) is -19%; in assay [1] (setting [8]) it was 35%; in assay [1] (at 50.0 µM), 91.5% (active); in assay [2] (setting [7]), -4%; in assay [2] (setting [8]) it was 27%; in assay [2] (at 50.0 µM), 51.2%. Further, the growth inhibition was -4% in assay [3] (setting [7]); 66% in assay [3] (setting [8]); 88.2% (active) in assay [3] (at 50.0 µM); -13% in assay [4] (setting [7]); 33% in assay [4] (setting [8]); 7.5% in assay [4] (at 50.0 µM). Also, the growth inhibition in assay [5] (setting [7]) was -12%; in assay [5] (setting [8]) it was 54%; in assay [5] (at 50.0 µM), 51.8%; in assay [6] (setting [7]) it was -6%; in assay [6] (setting [8]), 48%; in assay [6] (at 50.0 µM), 93.4% (active).

Take `O=C(NNc1ccccc1)C(O)C(O)C(O)C(O)C(O)C(O)C(O)CO` (configuration not stated): the growth inhibition in assay [1] (setting [7]) was 17%; in assay [1] (setting [8]), 87% (active); in assay [1] (at 50.0 µM), 69.1%; in assay [2] (setting [7]), 10%; in assay [2] (setting [8]), 78% (active); in assay [2] (at 50.0 µM), 39.4%. Moreover, the growth inhibition in assay [3] (setting [7]) was 10%; in assay [3] (setting [8]) it was 82% (active); in assay [3] (at 50.0 µM), 88.1% (active); in assay [4] (setting [7]) it was 3%; in assay [4] (setting [8]) it was 82% (active); in assay [4] (at 50.0 µM), 95.9% (active). Also, the growth inhibition was 1% in assay [5] (setting [7]); 94% (active) in assay [5] (setting [8]); 88.3% (active) in assay [5] (at 50.0 µM); 45% in assay [6] (setting [7]); 96% (active) in assay [6] (setting [8]); 92.8% (active) in assay [6] (at 50.0 µM).

As for `Clc1ccc(/C=N/Nc2c3ccccc3nc3ccccc23)c(Cl)c1`, the growth inhibition is -6% in assay [1] (setting [7]); 84% (active) in assay [1] (setting [8]); 86.4% (active) in assay [1] (at 50.0 µM); -11% in assay [2] (setting [7]); 87% (active) in assay [2] (setting [8]); 46% in assay [2] (at 50.0 µM). The growth inhibition in assay [3] (setting [7]) was -5%; in assay [3] (setting [8]), 83% (active); in assay [3] (at 50.0 µM), 87.8% (active); in assay [4] (setting [7]), -47%; in assay [4] (setting [8]), 64%; in assay [4] (at 50.0 µM), 28.5%. In addition, the growth inhibition is -12% in assay [5] (setting [7]); 92% (active) in assay [5] (setting [8]); 60.4% in assay [5] (at 50.0 µM); 0% in assay [6] (setting [7]); 87% (active) in assay [6] (setting [8]); 85.4% (active) in assay [6] (at 50.0 µM).

For the molecule `CCCCCCCCC/C=C1\CCC(CN(C)C)C1=O` (configuration not stated), the growth inhibition was -26% in assay [1] (setting [7]); 88% (active) in assay [1] (setting [8]); 89.4% (active) in assay [1] (at 50.0 µM); -36% in assay [2] (setting [7]); 98% (active) in assay [2] (setting [8]); 93% (active) in assay [2] (at 50.0 µM). For the same molecule, the growth inhibition in assay [3] (setting [7]) was -28%; in assay [3] (setting [8]), 91% (active); in assay [3] (at 50.0 µM) it was 90.8% (active); in assay [4] (setting [7]), -6%; in assay [4] (setting [8]), 96% (active); in assay [4] (at 50.0 µM), 89.6% (active). The growth inhibition is -24% in assay [5] (setting [7]); 97% (active) in assay [5] (setting [8]); 89.5% (active) in assay [5] (at 50.0 µM); -27% in assay [6] (setting [7]); 97% (active) in assay [6] (setting [8]); 88.8% (active) in assay [6] (at 50.0 µM).

For `CCc1c(C)[nH]c(-c2csc(N)n2)c1C`, the growth inhibition in assay [1] (setting [7]) was -1%; in assay [1] (setting [8]) it was 93% (active); in assay [1] (at 50.0 µM) it was -4.25%; in assay [2] (setting [7]), 1%; in assay [2] (setting [8]) it was 95% (active); in assay [2] (at 50.0 µM), 83.9% (active). The growth inhibition in assay [3] (setting [7]) is -1%; in assay [3] (setting [8]), 94% (active); in assay [3] (at 50.0 µM), 2.8%; in assay [4] (setting [7]), 1%; in assay [4] (setting [8]), 93% (active); in assay [4] (at 50.0 µM) it was 31.7%. The growth inhibition is 4% in assay [5] (setting [7]); 92% (active) in assay [5] (setting [8]); 67.8% in assay [5] (at 50.0 µM); 2% in assay [6] (setting [7]); 93% (active) in assay [6] (setting [8]); 56.8% in assay [6] (at 50.0 µM).

With `COc1ccc(C2COc3c(ccc(O)c3O)C2)cc1` (configuration not stated), the growth inhibition is 1% in assay [1] (setting [7]); 99% (active) in assay [1] (setting [8]); 93.3% (active) in assay [1] (at 50.0 µM); 9% in assay [2] (setting [7]); 99% (active) in assay [2] (setting [8]); 97.3% (active) in assay [2] (at 50.0 µM). The growth inhibition in assay [3] (setting [7]) was -2%; in assay [3] (setting [8]) it was 97% (active); in assay [3] (at 50.0 µM) it was 94.7% (active); in assay [4] (setting [7]), 11%; in assay [4] (setting [8]), 98% (active); in assay [4] (at 50.0 µM), 89.2% (active). For the same molecule, the growth inhibition is 11% in assay [5] (setting [7]); 98% (active) in assay [5] (setting [8]); 81.4% (active) in assay [5] (at 50.0 µM); 1% in assay [6] (setting [7]); 98% (active) in assay [6] (setting [8]); 96.8% (active) in assay [6] (at 50.0 µM).
